# In PubChem BioAssay (NCATS):
# Results filed as inconclusive are left out. Where a call stands in place of a potency, no number is given. Activity calls are given as the source filed them. Unless noted, the call rests on the fitted dose curve; in most records, active means well fitted curve in the direction sought with a large enough effect; inconclusive means small, poorly fitted or top-dose-only effect, or another doubt; inactive means no such curve, though single readings can be large; an effect the other way counts as inactive or inconclusive.
# Key:
# [1] = test system: Zika virus NS2B-NS3 protease (unlinked complex); test: Primary screen GU Rhodamine qHTS for Zika virus inhibitors: Unlinked NS2B-NS3 protease assay (AID 1347159); further: nearly all actives have a fitted effect of over 60% in size; further: potency means the concentration at half of the fitted maximal effect
# Summary of the method: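 Unlinked NS2B/NS3, 25 nM; Rhod110 peptide, 1.5 microM; compounds, up to 114 microM. Reaction run 15 min at RT in 10 mM Tris-HCl pH 8.0, 0.01% Tween 20; kinetic fluorescence change fitted with a 4-parameter Hill model.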
# [2] = molecular target: Cytochrome P450 2C9 (Homo sapiens) (UniProt P11712); test: Cytochrome P450 family 2 subfamily C member 9 (CYP2C9) small molecule antagonists: luciferase biochemical (cell-free) qHTS assay (AID 1645842; active means well fitted curve in the direction sought with a large enough effect in the repeat runs; an effect the other way counts as inactive or inconclusive; further: nearly all actives have a fitted effect of over 55% in size; further: potency means the concentration at half of the fitted maximal effect)
# Summary of the method: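 P450-Glo CYP2C9 system: proluciferin substrate with enzyme in mix containing 0.4% BSA, 10 min at room temperature, then NADPH regeneration solution added and incubated 1 h at 37C. Detection reagent stopped reaction; luminescence read after 20 min as RLU.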
# [3] = molecular target: Catechol O-methyltransferase (Homo sapiens) (UniProt P21964); test: Confirmatory Screen for Target Class Profiling of Small Molecule Inhibitors of Methyltransferases (AID 1745852; calls by dose curve; further: potency means the concentration at half of the fitted maximal effect); details: MTase-Glo luminescence, SAH detection, recombinant enzyme; measured here: COMT max response; stronger effect = lower value
# [4] = molecular target: Guanidinoacetate N-methyltransferase (Homo sapiens) (UniProt Q14353); test: as above; details: activity change, negative = inhibition: at 57.3 µM (top of the series) unless noted
# [5] = molecular target: Nicotinamide N-methyltransferase (Homo sapiens) (UniProt P40261); test: as above; details: MTase-Glo luminescence, SAH detection, recombinant enzyme; measured here: NNMT max response; stronger effect = lower value
# [6] = molecular target: Phenylethanolamine N-methyltransferase (Homo sapiens) (UniProt P11086); test: as above; details: MTase-Glo luminescence, SAH detection, recombinant enzyme; measured here: PNMT max response; stronger effect = lower value
# [7] = Primary redox qHTS assay for identification of artifact compounds. (AID 1845223)
# Summary of the method: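 Redox-cycling detection via DTT (250 uM final) oxidation coupled to Amplex Red (25 uM)/HRP (250 mU/mL) in HBSS. 15 min preincubation plus 30 min after DTT, room temperature. Ex/Em 525/598 nm; 4-parameter Hill fit against DMSO and 10 uM DA3003.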
# PA-1 = test: Primary qHTS to identify gynecologic anti-cancer compounds using libraries of approved drugs and bioactive compounds (AID 1345084); details: Gynecologic cancer cell panel viability, ATPlite luminescence, 48 h; series mostly up to 57.5 µM; further: nearly all actives have a fitted effect of over 55% in size; further: potency means the concentration at half of the fitted maximal effect
# Summary of the method: (§1)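 Cells, 1,000 per well, were allowed to settle for 16 h at 37 C before compound addition. Five concentrations were tested for 48 h, and viability was read by ATPlite luminescence after 15 min at room temperature.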
# SKOV3 = test: as above; details: Gynecologic cancer cell panel viability, ATPlite luminescence, 48 h; series mostly up to 57.5 µM
# Summary of the method: as §1
# CAOV3 = test: as above; details: Gynecologic cancer cell panel viability, ATPlite luminescence, 48 h; series mostly up to 57.5 µM
# Summary of the method: as §1
# [8] = molecular target: Cytochrome P450 2D6 (Homo sapiens) (UniProt P10635); test: Cytochrome P450 family 2 subfamily D member 6 (CYP2D6) small molecule antagonists: luciferase biochemical (cell-free) qHTS assay (AID 1645840; active means well fitted curve in the direction sought with a large enough effect in the repeat runs; an effect the other way counts as inactive or inconclusive; further: nearly all actives have a fitted effect of over 55% in size; further: potency means the concentration at half of the fitted maximal effect)
# Summary of the method: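 P450-Glo CYP2D6 system: proluciferin substrate converted by enzyme to luciferin, read by luminescence proportional to activity. Enzyme-substrate mix with compound 10 min at room temperature, then NADPH regeneration 1 h before detection reagent.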
# [9] = qHTS to identify inhibitors of the type 1 interferon - major histocompatibility complex class I in skeletal muscle: primary screen against the NCATS Mechanism Interrogation Plate v5.0 (MIPE) Libary (AID 1347411); further: nearly all actives have a fitted effect of over 65% in size; further: potency means the concentration at half of the fitted maximal effect
# Summary of the method: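 IFN-beta-driven (4 ng/ml) HLA-B-HiBit expression in CRISPR-tagged C25cl48 myoblasts; compounds 11-pt, 1:3, max 46 uM, 24 hr exposure; lytic NanoLuc complementation luminescence.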
# [10] = qHTS assay to identify inhibitors of the type 1 interferon - major histocompatibility complex class I in skeletal muscle: Counter screen cell viability and HiBit confirmation (AID 1347412); details: iHSKM muscle cells + IFN-b, HiBiT or CellTiter-Glo, 24 h; further: potency means the concentration at half of the fitted maximal effect; nearly all actives have a fitted effect of over 60% in size
# Summary of the method: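 Human myoblast knock-in line, 4.0 ng/ml IFN-beta stimulation, 24 h compound treatment. Endpoints: HiBiT lytic luminescence (HLA-B level) and CellTiter Glo (ATP). Dosing 12 concentrations, 3-fold steps, 46 uM highest final.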
# [11] = molecular target: Luciferin 4-monooxygenase (Photinus pyralis) (UniProt P08659); test: Biochemical firefly luciferase enzyme assay for NPC (AID 624030);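 further: purified P. pyralis luciferase at 10 nM with luciferin and ATP substrate; nearly all actives have a fitted effect of over 70% in size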
# Summary of the method: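 Purified P. pyralis luciferase at 10 nM in 50 mM Tris Acetate (final), luminescence read within 5 minutes of enzyme addition to compounds. Activity normalised to PTC124 versus DMSO; concentration-response curves classed by r2, magnitude and activity.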
# Cytochrome P450 2D6 (Homo sapiens), sequence (P10635 whole entry, looked up): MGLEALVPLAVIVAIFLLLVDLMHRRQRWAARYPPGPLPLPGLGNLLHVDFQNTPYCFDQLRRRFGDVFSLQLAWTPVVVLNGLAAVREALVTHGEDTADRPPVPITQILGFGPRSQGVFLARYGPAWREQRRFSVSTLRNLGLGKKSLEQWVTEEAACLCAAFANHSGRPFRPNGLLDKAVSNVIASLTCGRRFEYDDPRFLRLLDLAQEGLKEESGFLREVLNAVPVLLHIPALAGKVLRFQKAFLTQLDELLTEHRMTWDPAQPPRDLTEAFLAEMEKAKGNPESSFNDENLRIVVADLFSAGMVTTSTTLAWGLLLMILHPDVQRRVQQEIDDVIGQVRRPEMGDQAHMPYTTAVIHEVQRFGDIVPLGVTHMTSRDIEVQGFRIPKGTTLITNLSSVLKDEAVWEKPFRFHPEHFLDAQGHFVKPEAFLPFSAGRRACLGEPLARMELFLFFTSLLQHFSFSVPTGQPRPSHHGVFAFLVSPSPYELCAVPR
# Cytochrome P450 2C9 (Homo sapiens), sequence (P11712 whole entry, looked up): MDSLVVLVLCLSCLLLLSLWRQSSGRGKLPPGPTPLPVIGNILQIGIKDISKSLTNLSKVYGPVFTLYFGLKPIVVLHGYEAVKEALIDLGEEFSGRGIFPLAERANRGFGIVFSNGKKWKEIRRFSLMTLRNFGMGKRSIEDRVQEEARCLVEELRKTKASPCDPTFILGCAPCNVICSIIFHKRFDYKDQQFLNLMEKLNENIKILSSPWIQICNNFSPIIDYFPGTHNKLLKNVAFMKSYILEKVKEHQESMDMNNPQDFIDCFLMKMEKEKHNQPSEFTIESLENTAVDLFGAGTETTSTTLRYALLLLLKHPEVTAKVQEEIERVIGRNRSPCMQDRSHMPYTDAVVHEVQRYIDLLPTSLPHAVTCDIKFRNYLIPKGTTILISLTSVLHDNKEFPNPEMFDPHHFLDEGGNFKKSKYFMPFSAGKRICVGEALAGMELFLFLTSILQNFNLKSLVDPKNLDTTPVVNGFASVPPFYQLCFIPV
# Nicotinamide N-methyltransferase (Homo sapiens), sequence (P40261 whole entry, looked up): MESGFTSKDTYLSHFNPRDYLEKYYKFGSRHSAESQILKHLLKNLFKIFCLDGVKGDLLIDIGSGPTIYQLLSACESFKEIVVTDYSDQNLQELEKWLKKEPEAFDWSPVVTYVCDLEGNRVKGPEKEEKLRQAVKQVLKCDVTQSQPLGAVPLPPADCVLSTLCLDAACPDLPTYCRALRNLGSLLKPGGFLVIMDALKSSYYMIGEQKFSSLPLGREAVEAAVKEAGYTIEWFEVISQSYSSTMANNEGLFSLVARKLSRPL
# Catechol O-methyltransferase (Homo sapiens), sequence (P21964 whole entry, looked up): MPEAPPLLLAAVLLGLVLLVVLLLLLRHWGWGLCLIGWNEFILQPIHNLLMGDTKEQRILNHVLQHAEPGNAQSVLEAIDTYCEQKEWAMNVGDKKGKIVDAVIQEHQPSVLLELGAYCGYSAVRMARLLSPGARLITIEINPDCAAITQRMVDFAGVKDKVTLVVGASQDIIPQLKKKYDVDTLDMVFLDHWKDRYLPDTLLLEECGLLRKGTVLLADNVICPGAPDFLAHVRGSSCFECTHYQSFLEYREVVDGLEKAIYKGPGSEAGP
# Phenylethanolamine N-methyltransferase (Homo sapiens), sequence (P11086 whole entry, looked up): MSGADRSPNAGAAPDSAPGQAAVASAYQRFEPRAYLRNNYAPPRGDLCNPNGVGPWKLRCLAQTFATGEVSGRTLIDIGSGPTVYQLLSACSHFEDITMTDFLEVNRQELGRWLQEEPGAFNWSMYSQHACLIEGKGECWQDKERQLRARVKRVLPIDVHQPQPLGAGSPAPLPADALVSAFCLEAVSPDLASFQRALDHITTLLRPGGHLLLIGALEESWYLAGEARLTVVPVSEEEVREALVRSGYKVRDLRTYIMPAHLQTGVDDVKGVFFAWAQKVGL
# Luciferin 4-monooxygenase (Photinus pyralis), sequence (P08659 whole entry, looked up): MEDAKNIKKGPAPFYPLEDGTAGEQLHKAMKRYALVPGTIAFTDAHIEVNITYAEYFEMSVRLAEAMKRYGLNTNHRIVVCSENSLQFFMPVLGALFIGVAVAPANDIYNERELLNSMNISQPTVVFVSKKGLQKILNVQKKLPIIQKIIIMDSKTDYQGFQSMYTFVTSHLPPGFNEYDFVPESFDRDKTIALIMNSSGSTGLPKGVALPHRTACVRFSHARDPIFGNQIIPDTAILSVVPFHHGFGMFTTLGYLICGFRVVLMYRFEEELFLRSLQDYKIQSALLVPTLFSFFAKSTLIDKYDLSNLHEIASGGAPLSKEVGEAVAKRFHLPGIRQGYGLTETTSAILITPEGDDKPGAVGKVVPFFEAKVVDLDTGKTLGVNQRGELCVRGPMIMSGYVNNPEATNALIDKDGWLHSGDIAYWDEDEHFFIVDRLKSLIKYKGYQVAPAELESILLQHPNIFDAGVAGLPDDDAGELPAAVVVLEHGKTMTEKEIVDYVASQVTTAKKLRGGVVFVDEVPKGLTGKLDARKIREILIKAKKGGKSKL
compound,measurement,setting,value
CN(Cc1ccc(C(=O)O)cc1)c1ccc(OCc2c(-c3c(Cl)cccc3Cl)noc2C2CC2)nc1C(F)(F)F,Potency,[1],2 µM (active)
same,Potency,[2],10.7 µM (active)
same,activity,[3],-2.57%
same,"activity change, negative = inhibition",[4],-2.02%
same,activity,[5],-0.741%
same,activity,[6],0.284%
same,Potency,[7],inactive
same,Potency,PA-1,inactive
same,Potency,SKOV3,inactive
CC1=CC(=O)[C@@]2(C(C)C)C[C@@H]12,activity,[3],-4.64%
same,Potency,[4],48.2 µM (active)
same,activity,[5],-30.7%
same,activity,[6],-13.4%
same,Potency,[7],inactive
same,Potency,CAOV3,inactive
same,Potency,SKOV3,inactive
CC1CCN(c2cc(NC(=O)c3ccccc3)ncn2)CC1,Potency,[1],inactive
same,Potency,[8],inactive
same,Potency,[2],9.52 µM (active)
same,Potency,[7],inactive
same,Potency,SKOV3,inactive
O=C(Nc1cccc(C(F)(F)F)c1)c1ccccc1NCc1ccncc1,Potency,[1],inactive
same,Potency,[7],inactive
same,Potency,CAOV3,inactive
CC(C)c1ccc(NC(=O)C(c2ccccc2)N(C)C(=O)Cc2c[nH]c3ccccc23)cc1 (configuration not stated),Potency,[8],10.7 µM (active)
same,Potency,[2],2.39 µM (active)
same,Potency,[7],inactive
same,Potency,PA-1,inactive
same,Potency,SKOV3,inactive
COc1ccc(NS(=O)(=O)c2sc3ccc(Cl)cc3c2C)cc1N1CCNCC1,Potency,[1],inactive
same,Potency,[8],23.9 µM (active)
same,Potency,[7],inactive
same,Potency,PA-1,inactive
same,Potency,SKOV3,inactive
CNc1nc(-c2ccc3c(N)n[nH]c3c2)cc(N2CC(C(=O)NC3CCCCC3)CCC2C)n1 (configuration not stated),Potency,[1],inactive
same,Potency,[8],23.9 µM (active)
same,Potency,[2],2.13 µM (active)
CN[C@@H]1[C@@H](O)[C@@H](O[C@@H]2[C@@H](O)[C@H](O[C@H]3O[C@@H]([C@@H](C)NC)CC[C@H]3N)[C@@H](N)C[C@H]2N)OC[C@]1(C)O,Potency,[1],inactive
same,Potency,[7],inactive
same,Potency,PA-1,inactive
same,Potency,SKOV3,inactive
COc1ccc2c(c1)CN(C(=O)CCN1CCC(Cc3ccccc3)CC1)CCS2,Potency,[1],inactive
same,Potency,[8],0.536 µM (active)
same,Potency,PA-1,inactive
CCOC(=O)CCC(=O)O[C@H]1[C@H](O[C@@H]2[C@@H](C)[C@H](O[C@H]3C[C@@](C)(OC)[C@@H](O)[C@H](C)O3)[C@@H](C)C(=O)O[C@H](CC)[C@@](C)(O)[C@H](O)[C@@H](C)C(=O)[C@H](C)CC2(C)O)O[C@H](C)C[C@@H]1N(C)C (some centres not stated),Potency,[1],inactive
same,Potency,[7],inactive
same,Potency,PA-1,inactive
same,Potency,SKOV3,inactive
CC(=O)N1c2ccc(-c3ccc(C(=O)O)cc3)cc2C(Nc2ccc(Cl)cc2)CC1C (configuration not stated),Potency,[1],20 µM (active)
same,Potency,[8],inactive
same,Potency,[2],8.49 µM (active)
same,Potency,CAOV3,inactive
same,Potency,SKOV3,3.98 µM (active)
CCC(=O)Nc1cccc(Oc2nc(Nc3ccc(N4CCN(C)CC4)cc3OC)ncc2Cl)c1,Potency,[1],inactive
same,Potency,[9],inactive
same,Potency,[2],6.74 µM (active)
CCCCc1nc(C)c(CC(=S)N(C)C)c(=O)n1Cc1ccc(-c2ccccc2-c2nn[nH]n2)cc1,Potency,[8],inactive
same,Potency,[2],9.52 µM (active)
same,Potency,[7],inactive
same,Potency,PA-1,inactive
Cc1nnsc1C(=O)Nc1ccc(-n2nc(C(F)(F)F)cc2C(F)(F)F)cc1,Potency,[8],10.7 µM (active)
same,Potency,[2],15.1 µM (active)
same,Potency,[7],inactive
same,Potency,PA-1,inactive
same,Potency,SKOV3,inactive
COc1cc2nc(-c3cc(F)ccc3O)nc(N[C@@H]3CNC[C@H]3C(C)(C)O)c2cc1OC,Potency,[9],3.7 µM (active)
same,Potency,[8],19 µM (active)
same,Potency,[2],inactive
same,Potency,PA-1,inactive
same,Potency,SKOV3,inactive
same,Potency,[10]; HiBiT,8.83 µM (active)
same,Potency,[10]; Viability,31.3 µM (active)
CC[C@H]1OC(=O)[C@H](C)[C@@H](O[C@H]2C[C@@](C)(OC)[C@@H](O)[C@H](C)O2)[C@H](C)[C@@H](O[C@@H]2O[C@H](C)C[C@H](N(C)C)[C@H]2O)[C@](C)(O)C[C@@H](C)/C(=N/OCOCCOC)[C@H](C)[C@@H](O)[C@]1(C)O,Potency,PA-1,inactive
same,Potency,SKOV3,inactive
CC(CCC1(O)OC2CC3C4CC=C5CC(O[C@@H]6O[C@H](CO)[C@@H](O[C@@H]7O[C@H](CO)[C@@H](O)[C@H](O)[C@H]7O)[C@H](O)[C@H]6O[C@@H]6O[C@@H](C)[C@H](O)[C@@H](O)[C@H]6O)CCC5(C)C4CCC3(C)C2C1C)CO[C@@H]1O[C@H](CO)[C@@H](O)[C@H](O)[C@H]1O (some centres not stated),Potency,[1],inactive
same,redox activity (% of DA3003),[7],5.01% [at 11.5 µM] (inactive)
same,"activity change, negative = cytotoxicity",PA-1,4.42% [at 11.6 µM] (inactive)
same,"activity change, negative = cytotoxicity",SKOV3,-2.2% [at 11.6 µM] (inactive)
C=C1C(=O)O[C@@H]2C[C@@H](C)[C@]34C[C@]5(C(=O)O[C@H]6CC(C)=C([C@H](C)CCCO)[C@H](OC(=O)C(C)CC)[C@H]65)[C@@H](C(C)=C3C[C@@H]12)[C@H]4OC(C)=O (some centres not stated),Potency,[1],inactive
same,Potency,[7],inactive
same,Potency,SKOV3,inactive
COc1cc(-c2cc(-c3cccc(O)c3)cnc2N)cc(OC)c1OC,Potency,[2],0.849 µM (active)
same,Potency,[7],inactive
same,Potency,PA-1,inactive
COc1ccc2c3ccnc4ccc(=O)n(c2c1)c43,Potency,[7],inactive
same,Potency,CAOV3,inactive
same,Potency,PA-1,25.1 µM (active)
CCCCC(=O)N(Cc1ccc(-c2ccccc2-c2nn[nH]n2)cc1)C(C(=O)O)C(C)C (configuration not stated),Potency,[11],inactive
same,Potency,[1],inactive
same,Potency,PA-1,inactive
C[C@@H](CN1CCC(n2c(=O)[nH]c3cc(Cl)ccc32)CC1)NC(=O)c1ccc2ccccc2c1,Potency,[1],inactive
same,Potency,[8],10.7 µM (active)
same,Potency,[2],0.239 µM (active)
same,Potency,[7],inactive
same,Potency,SKOV3,inactive
C=C(C(=O)O)C1CC2=C(C)C(=O)CC2C(C)CC1O (configuration not stated),Potency,CAOV3,inactive
same,Potency,SKOV3,inactive
